# Compound activity as filed in PubChem.
# NOMO-1 viab = STK33 inhibitor candidate reducing NOMO-1 cell viability. AID 2330. 7.5% of 37,000 active. NOMO-1 AML viability, CellTiter-Glo luminescence, 72 h. inhibition, % (test concentration not listed); in the data active = inhibition above about 80%; inconclusive = no clear call, values can overlap the other calls
# PD-1 reversal = activators reversing PD-1 mediated T-cell inhibition. primary human CD4 T cells, PD-L1 beads, CellTiter-Glo 96 h. activation, % (no concentration beside the values). 29,000 tested, under 10 active; call rule not given here;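 note: 0% = median vehicle wells and 100% = positive control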
# Hedgehog inh = blocks Sonic Hedgehog signaling; Shh-LIGHT2 Gli-luciferase reporter, 30 h; inhibition, % (test concentration not listed); 2.1% of 22,000 active;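 active = mean inhibition across valid replicates above about 65%, limit read from the data; inconclusive = mean under the limit, yet half or more replicates past it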;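 note: pathway switched on by Shh-conditioned medium diluted 1 in 25 in low serum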
# MITF inhib = inhibitors of MITF | 0.28% of 37,000 active | inhibition, % (concentration not given with the values) | AID 2240 | TRPM1 promoter luciferase, luminescence, 24 h; in the data active = inhibition above about 85%; inconclusive = no clear call, values can overlap the other calls; inactive = below about 68%;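 note: human melanocyte line stably carrying TRPM1 promoter luciferase reporter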
# * = called active by the depositor; ? = inconclusive; . = no result given. Only some compounds are listed: those with a hit (about 7.8% of all), similar ones and a draw of the others.
SMILES,NOMO-1 viab,PD-1 reversal,Hedgehog inh,MITF inhib
COc1ccc(S(=O)(=O)Nc2ccc3c(c2)CC(=O)N([C@@H](C)CO)C[C@H](C)[C@H](CN(C)Cc2ccc(C(F)(F)F)cc2)O3)cc1,108.3*,2.6,44.2,30.8
COC(=O)COc1cccc(NC(=O)c2cccs2)c1,137.2*,1.1,.,-7.8
C[C@@H]1CN([C@@H](C)CO)C(=O)c2cc(NC(=O)Nc3ccccc3)ccc2O[C@H]1CN(C)Cc1ccc(-c2ccccc2)cc1,111.8*,-2.0,9.2,15.5
COC(=O)c1ccc(NC(=O)CN2CCC(C(N)=O)(N3CCCCC3)CC2)cc1,-5.3,1.7,.,-1.5
C[C@H](CO)N1C[C@H](C)[C@H](CN(C)Cc2ccc(Cl)c(Cl)c2)Oc2ccc(NC(=O)Nc3ccc(F)cc3)cc2C1=O,-11.3,0.6,.,5.2
COc1ccc2c(c1)nnc1n[nH]c(=O)n12,16.4,-0.9,-20.4,60.0
COc1cccc(NC(=O)c2cnccc2C(F)(F)F)c1,0.7,0.4,-11.6,-18.5
C[C@@H]1CN([C@@H](C)CO)C(=O)c2cc(NC(=O)Nc3ccc(C(F)(F)F)cc3)ccc2O[C@H]1CN(C)C(=O)Nc1ccc(F)cc1,39.4,.,21.4,8.1
COc1ccc(CN(C)C[C@@H]2Oc3c(NC(=O)Nc4ccc5c(c4)OCO5)cccc3C(=O)N([C@@H](C)CO)C[C@H]2C)cc1,87.0*,.,-9.9,14.6
Cc1cccc(Cl)c1OC(=O)c1cc(C(C)(C)C)nn1C,67.6,-1.0,-8.5,-24.4
CC1(C)[C@@H]2CC=C(CO[C@@H]3O[C@H](CO[C@@H]4O[C@@H](CO)[C@H](O)[C@H]4O)[C@@H](O)[C@H](O)[C@H]3O)[C@H]1C2,-7.1,5.0,-3.2,-43.6
COc1ccc(S(=O)(=O)Nc2ccc3c(c2)CC(=O)N([C@H](C)CO)C[C@@H](C)[C@@H](CN(C)Cc2ccc(C(F)(F)F)cc2)O3)cc1,119.3*,-3.8,14.2,-1.0
C/C=C(/C)C(=O)O[C@H]1[C@H](OC(=O)/C(C)=C\C)[C@]2(CO)[C@H](O)C[C@]3(C)C(=CCC4[C@@]5(C)CC[C@H](OC6OC(C(=O)O)C(O)C(OC7OC(C)C(O)C(OC8OC(CO)C(O)C(O)C8O)C7O)C6O)C(C)(C)C5CC[C@]43C)[C@@H]2CC1(C)C (some centres not stated),121.9*,-38.3,99.0*,101.8*
C[C@@H]1CN([C@H](C)CO)C(=O)Cc2cc(NC(=O)Nc3ccc(F)cc3)ccc2O[C@H]1CN(C)Cc1ccc(Cl)c(Cl)c1,94.3*,-0.2,-2.9,20.2
O=C1NCN(c2ccccc2)C12CCN(CCCC(c1ccc(F)cc1)c1ccc(F)cc1)CC2,113.6*,.,83.6*,-1.8
Cc1ccc(CN2C(=O)C(O)(CC(=O)c3c(C)coc3C)c3cc(Cl)ccc32)cc1 (configuration not stated),127.6*,0.8,.,42.8
C[C@H](CO)N1C[C@H](C)[C@@H](CN(C)Cc2ccc(-c3ccccc3)cc2)Oc2c(NC(=O)CCCCCC(=O)Nc3ccccc3N)cccc2C1=O,125.0*,-1.9,.,28.0
CCOC(=O)CSc1ncnc2c1sc1nc3c(cc12)COC(C)(C)C3,-6.9,-0.2,.,28.6
Cc1nnc(SCC(=O)Nc2ccc(Br)cc2Cl)s1,-9.6,.,.,-26.7
COc1ccc(S(=O)(=O)N(C)C[C@@H]2Oc3ccc(NC(=O)Nc4ccc(C(F)(F)F)cc4)cc3CC(=O)N([C@H](C)CO)C[C@@H]2C)cc1,114.7*,-1.8,45.7,30.9
OC(CN1CCN(c2cccc(Cl)c2)CC1)C(c1ccccc1)c1ccccc1 (configuration not stated),16.7,.,94.9*,8.7
COC(=O)c1cc(NC(=O)COc2ccc(Cl)cc2C)cc(C(=O)OC)c1,24.5,-0.3,.,3.5
NC(=O)NC1C(=O)c2ccccc2OC1c1ccccc1 (configuration not stated),114.3*,-5.3,34.9,12.4
C[C@@H]1CN([C@@H](C)CO)C(=O)c2cccc(NC(=O)Nc3ccc(C(F)(F)F)cc3)c2O[C@H]1CN(C)CC1CC1,82.6*,-6.0,2.5,29.2
COc1ccc(NC(=O)Nc2ccc3c(c2)C(=O)N([C@H](C)CO)C[C@H](C)[C@@H](CN(C)Cc2ccc(Cl)c(Cl)c2)O3)cc1,27.6,-0.8,11.4,3.6
SMILES,NOMO-1 viab,PD-1 reversal,Hedgehog inh,MITF inhib
C[C@@H]1CN([C@H](C)CO)C(=O)c2cc(NS(=O)(=O)c3ccccc3)ccc2O[C@H]1CN(C)Cc1ccc(Oc2ccccc2)cc1,72.8,.,42.2,8.6
C[C@H]1CN([C@@H](C)CO)C(=O)Cc2cc(NC(=O)CCCCCC(=O)Nc3ccccc3N)ccc2O[C@H]1CN(C)C,?,0.8,.,-7.7
COc1ccc(C(=O)NC(c2ccccc2)c2ccccc2)cc1,32.0,-0.6,23.3,7.1
CCCCN1C(=O)/C(=C2/Sc3ccc(OC)cc3N2C)SC1=S,29.1,0.4,-9.4,-5.7
O=C(CSc1ncnc2sc3c(c12)CCCCC3)NCc1ccco1,131.5*,-2.2,.,19.9
CCn1c(SCC(=O)Nc2cccc3ccccc23)nnc1-c1ccco1,25.7,.,.,-19.6
